# Publication PMC7862700, “An all-to-all approach to the identification of sequence-specific readers for epigenetic DNA modifications on cytosine”
# Columns and labels:
# Assay in all cases: DAPPL (digital affinity profiling via proximity ligation, sequencing); 10 mM Tris-HCl pH 7.5, 50 mM NaCl, 1 mM DTT, 4% glycerol, room temperature, 30 min; GST-TFs on glutathione beads, 16-mer random dsDNA library, 0.1% formaldehyde crosslink after washing; high values mean tight binding
# [1] = target: T1, FEV (Homo sapiens, UniProt Q99581 1-238); settings: protein: recombinant; tags: N-terminal GST; dsDNA, one strand shown
# T1 sequence: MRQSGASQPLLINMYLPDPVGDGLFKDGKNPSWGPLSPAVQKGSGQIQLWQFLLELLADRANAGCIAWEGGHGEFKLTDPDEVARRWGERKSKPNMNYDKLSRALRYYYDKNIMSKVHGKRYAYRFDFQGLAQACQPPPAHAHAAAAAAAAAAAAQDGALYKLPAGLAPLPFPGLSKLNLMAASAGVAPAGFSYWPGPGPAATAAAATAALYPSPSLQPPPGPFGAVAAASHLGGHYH
# In short: (§1)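 Human transcription factors carrying a GST fusion were produced in yeast, bound to glutathione beads, tagged with DNA barcodes and pooled together with a tag-only sample. Each pool was held with 200 nmole of a random double-stranded 16-mer DNA library in Tris/NaCl/DTT/glycerol buffer for 30 min at room temperature, then washed, crosslinked in 0.1% formaldehyde, proximity-ligated with BsaI/T4 ligase (1 h, 37 °C), PCR-amplified and sequenced on an Illumina NextSeq500. Binding signal is the read frequency of each hexamer for a given factor divided by its frequency in the tag-only sample.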
# [2] = target: ETV5 (Homo sapiens, UniProt P41161 1-510); settings: protein: recombinant; tags: N-terminal GST; dsDNA, one strand shown
# In short: as §1
# [3] = target: HSF1 (Homo sapiens, UniProt Q00613 1-529); settings: protein: recombinant; tags: N-terminal GST; chain copies: 3; dsDNA, one strand shown
# In short: as §1
# [4] = target: T2, SPIC (Homo sapiens, UniProt Q8N5J4 1-248); settings: protein: recombinant; tags: N-terminal GST; dsDNA, one strand shown
# T2 sequence: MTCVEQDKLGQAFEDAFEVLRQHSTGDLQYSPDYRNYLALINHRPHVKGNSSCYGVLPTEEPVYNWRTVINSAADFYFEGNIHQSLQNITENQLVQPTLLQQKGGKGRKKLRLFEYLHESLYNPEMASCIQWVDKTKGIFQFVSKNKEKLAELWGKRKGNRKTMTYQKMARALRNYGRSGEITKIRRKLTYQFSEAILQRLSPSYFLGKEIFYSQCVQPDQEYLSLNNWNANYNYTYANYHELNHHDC
# In short: as §1
# [5] = target: ELF4 (Homo sapiens, UniProt Q99607 1-663); settings: protein: recombinant; tags: N-terminal GST; dsDNA, one strand shown
# In short: as §1
# [6] = target: T3, ELK4 (Homo sapiens, UniProt P28324-2 1-405); settings: protein: recombinant; tags: N-terminal GST; dsDNA, one strand shown
# T3 sequence: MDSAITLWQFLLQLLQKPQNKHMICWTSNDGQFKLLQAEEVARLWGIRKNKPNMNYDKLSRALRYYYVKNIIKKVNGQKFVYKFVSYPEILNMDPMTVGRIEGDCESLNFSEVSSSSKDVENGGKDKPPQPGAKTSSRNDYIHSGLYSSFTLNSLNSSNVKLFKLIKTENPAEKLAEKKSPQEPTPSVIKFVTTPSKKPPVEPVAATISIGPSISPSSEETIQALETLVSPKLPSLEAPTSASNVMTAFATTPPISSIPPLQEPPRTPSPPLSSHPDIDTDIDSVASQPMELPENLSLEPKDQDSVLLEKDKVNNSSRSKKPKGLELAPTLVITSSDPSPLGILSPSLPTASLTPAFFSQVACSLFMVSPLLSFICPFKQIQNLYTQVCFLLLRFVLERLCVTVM
# In short: as §1
# [7] = target: T4, ETV2 (Homo sapiens, UniProt O00321 1-342); settings: protein: recombinant; tags: N-terminal GST; dsDNA, one strand shown
# T4 sequence: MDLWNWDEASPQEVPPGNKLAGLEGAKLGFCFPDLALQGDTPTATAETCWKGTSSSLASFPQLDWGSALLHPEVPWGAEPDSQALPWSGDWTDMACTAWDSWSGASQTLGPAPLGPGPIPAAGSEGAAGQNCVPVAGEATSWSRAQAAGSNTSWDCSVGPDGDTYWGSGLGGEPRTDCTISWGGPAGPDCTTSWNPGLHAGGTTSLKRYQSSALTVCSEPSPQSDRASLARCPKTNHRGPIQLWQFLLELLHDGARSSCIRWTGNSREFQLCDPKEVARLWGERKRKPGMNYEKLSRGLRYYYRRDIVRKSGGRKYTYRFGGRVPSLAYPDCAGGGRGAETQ
# In short: as §1
# [8] = target: T5, ELF3 (Homo sapiens, UniProt P78545 1-371); settings: protein: recombinant; tags: N-terminal GST; dsDNA, one strand shown
# T5 sequence: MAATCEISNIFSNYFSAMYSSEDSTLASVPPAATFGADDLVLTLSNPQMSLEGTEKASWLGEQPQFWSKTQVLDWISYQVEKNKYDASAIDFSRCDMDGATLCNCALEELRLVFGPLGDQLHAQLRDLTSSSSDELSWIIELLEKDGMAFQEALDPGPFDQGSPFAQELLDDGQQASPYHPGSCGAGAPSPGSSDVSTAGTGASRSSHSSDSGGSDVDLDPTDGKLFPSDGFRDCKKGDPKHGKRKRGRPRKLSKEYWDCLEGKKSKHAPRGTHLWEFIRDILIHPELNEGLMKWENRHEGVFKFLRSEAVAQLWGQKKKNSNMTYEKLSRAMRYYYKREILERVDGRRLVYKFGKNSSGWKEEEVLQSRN
# In short: as §1
# [9] = target: CRX (Homo sapiens, UniProt O43186 1-299); settings: protein: recombinant; tags: N-terminal GST; dsDNA, one strand shown
# In short: as §1
# [10] = target: ETV1 (Homo sapiens, UniProt P50549 1-477); settings: protein: recombinant; tags: N-terminal GST; dsDNA, one strand shown
# In short: as §1
# [11] = target: T6, ERF (Homo sapiens, UniProt P50548 1-548); settings: protein: recombinant; tags: N-terminal GST; dsDNA, one strand shown
# T6 sequence: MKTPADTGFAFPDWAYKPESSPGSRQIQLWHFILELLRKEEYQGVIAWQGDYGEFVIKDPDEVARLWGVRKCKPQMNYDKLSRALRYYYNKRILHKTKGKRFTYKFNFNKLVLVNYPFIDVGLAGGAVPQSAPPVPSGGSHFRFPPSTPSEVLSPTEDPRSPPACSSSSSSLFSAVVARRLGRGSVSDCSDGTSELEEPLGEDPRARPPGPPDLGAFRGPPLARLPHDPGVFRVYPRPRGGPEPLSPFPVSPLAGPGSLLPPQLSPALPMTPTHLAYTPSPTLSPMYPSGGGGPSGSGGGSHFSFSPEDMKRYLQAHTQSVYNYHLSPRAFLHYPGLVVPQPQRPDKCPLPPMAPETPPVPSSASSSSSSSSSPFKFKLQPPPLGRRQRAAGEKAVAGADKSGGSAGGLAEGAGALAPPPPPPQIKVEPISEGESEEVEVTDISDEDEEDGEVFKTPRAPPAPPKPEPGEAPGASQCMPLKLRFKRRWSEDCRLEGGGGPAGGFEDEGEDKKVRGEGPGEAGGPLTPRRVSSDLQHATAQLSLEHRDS
# In short: as §1
# [12] = target: T7, ETV3L (Homo sapiens, UniProt Q6ZN32 1-361); settings: protein: recombinant; tags: N-terminal GST; dsDNA, one strand shown
# T7 sequence: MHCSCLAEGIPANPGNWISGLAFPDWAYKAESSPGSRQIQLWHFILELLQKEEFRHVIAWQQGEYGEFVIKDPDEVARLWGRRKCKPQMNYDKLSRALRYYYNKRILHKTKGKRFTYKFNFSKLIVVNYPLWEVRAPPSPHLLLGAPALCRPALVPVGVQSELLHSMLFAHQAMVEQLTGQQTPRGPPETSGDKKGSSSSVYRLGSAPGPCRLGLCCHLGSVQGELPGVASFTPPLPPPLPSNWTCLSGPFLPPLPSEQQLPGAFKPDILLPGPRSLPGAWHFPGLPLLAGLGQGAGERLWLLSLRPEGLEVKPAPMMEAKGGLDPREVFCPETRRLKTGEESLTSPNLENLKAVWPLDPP
# In short: as §1
# [13] = target: T8, ETS2 (Homo sapiens, UniProt P15036 1-469); settings: protein: recombinant; tags: N-terminal GST; dsDNA, one strand shown
# T8 sequence: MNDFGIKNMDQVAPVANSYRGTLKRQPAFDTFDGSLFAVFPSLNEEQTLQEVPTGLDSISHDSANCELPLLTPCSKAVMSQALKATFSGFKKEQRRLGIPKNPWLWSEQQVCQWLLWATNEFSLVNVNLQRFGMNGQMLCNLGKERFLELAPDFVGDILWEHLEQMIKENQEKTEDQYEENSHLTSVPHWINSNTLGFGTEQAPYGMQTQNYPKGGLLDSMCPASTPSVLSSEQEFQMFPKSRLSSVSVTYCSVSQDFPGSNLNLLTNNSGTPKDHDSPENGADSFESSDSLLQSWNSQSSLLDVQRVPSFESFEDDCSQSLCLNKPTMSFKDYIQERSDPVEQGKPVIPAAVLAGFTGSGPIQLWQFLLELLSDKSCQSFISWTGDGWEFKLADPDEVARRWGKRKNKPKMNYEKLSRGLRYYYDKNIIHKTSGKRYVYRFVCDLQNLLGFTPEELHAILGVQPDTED
# In short: as §1
# [14] = target: T9, SPDEF (Homo sapiens, UniProt O95238 1-335); settings: protein: recombinant; tags: N-terminal GST; dsDNA, one strand shown
# T9 sequence: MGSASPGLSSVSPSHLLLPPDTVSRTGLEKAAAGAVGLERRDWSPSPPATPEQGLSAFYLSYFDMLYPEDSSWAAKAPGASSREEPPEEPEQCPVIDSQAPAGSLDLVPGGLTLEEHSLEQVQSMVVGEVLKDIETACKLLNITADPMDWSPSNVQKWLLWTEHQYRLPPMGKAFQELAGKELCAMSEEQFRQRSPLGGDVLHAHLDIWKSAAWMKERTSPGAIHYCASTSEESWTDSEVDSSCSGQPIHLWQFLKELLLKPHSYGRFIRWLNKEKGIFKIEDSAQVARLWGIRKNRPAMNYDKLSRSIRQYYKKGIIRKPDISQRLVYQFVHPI
# In short: as §1
# [15] = target: T10, ETV7 (Homo sapiens, UniProt Q9Y603 1-341); settings: protein: recombinant; tags: N-terminal GST; dsDNA, one strand shown
# T10 sequence: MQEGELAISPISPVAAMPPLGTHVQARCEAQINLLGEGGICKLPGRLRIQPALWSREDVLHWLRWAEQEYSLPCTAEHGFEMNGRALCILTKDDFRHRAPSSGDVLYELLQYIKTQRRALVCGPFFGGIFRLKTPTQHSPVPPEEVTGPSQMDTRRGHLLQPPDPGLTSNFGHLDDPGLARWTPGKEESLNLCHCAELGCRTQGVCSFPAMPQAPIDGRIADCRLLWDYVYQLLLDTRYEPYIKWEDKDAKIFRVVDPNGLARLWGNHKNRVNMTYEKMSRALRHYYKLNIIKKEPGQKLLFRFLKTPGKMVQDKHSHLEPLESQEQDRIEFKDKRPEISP
# In short: as §1
# [16] = target: T11, ELF5 (Homo sapiens, UniProt Q9UKW6-2 1-255); settings: protein: recombinant; tags: N-terminal GST; dsDNA, one strand shown
# T11 sequence: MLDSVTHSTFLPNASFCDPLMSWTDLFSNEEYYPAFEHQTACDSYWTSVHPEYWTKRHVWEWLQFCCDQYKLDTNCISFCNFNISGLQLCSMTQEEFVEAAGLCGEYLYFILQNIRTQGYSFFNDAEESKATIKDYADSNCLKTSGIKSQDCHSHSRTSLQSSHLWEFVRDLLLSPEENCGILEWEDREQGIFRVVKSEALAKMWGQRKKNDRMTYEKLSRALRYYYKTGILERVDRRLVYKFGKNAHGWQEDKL
# In short: as §1
# [17] = target: T12, ETV3 (Homo sapiens, UniProt P41162-2 1-143); settings: protein: recombinant; tags: N-terminal GST; dsDNA, one strand shown
# T12 sequence: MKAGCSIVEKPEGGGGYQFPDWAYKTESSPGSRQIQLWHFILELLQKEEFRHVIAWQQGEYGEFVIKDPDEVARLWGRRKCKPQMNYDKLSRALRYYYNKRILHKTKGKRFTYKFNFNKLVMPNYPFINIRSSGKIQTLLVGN
# In short: as §1
# [18] = target: ETV6 (Homo sapiens, UniProt P41212 1-452); settings: protein: recombinant; tags: N-terminal GST; dsDNA, one strand shown
# In short: as §1
# Chain of HSF1 (Q00613 whole entry): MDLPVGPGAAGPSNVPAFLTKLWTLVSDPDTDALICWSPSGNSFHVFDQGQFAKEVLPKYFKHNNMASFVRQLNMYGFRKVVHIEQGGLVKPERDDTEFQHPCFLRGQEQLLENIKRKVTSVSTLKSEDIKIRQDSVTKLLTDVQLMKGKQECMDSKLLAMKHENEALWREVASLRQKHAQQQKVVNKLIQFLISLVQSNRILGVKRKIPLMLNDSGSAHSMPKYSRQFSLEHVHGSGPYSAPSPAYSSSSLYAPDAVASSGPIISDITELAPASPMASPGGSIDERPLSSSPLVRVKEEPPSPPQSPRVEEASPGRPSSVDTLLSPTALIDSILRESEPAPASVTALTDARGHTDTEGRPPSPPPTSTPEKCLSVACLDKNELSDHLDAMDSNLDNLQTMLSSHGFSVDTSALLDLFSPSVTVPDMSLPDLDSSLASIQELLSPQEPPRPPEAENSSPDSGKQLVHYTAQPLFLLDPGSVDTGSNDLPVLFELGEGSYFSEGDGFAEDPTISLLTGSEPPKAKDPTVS
# Chain of ETV1 (P50549 whole entry): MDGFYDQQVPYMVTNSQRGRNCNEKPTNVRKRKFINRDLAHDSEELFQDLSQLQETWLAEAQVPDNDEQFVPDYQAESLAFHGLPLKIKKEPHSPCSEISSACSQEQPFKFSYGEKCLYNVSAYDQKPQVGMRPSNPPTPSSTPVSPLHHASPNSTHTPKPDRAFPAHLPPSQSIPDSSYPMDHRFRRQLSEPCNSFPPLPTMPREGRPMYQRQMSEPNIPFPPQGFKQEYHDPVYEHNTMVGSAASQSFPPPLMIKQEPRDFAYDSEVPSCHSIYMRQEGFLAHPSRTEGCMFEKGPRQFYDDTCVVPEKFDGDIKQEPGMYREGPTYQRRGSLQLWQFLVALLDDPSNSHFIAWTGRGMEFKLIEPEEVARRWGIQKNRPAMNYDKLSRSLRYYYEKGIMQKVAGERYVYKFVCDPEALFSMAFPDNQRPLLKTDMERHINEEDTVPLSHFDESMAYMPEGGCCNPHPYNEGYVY
# Chain of ETV5 (P41161 whole entry): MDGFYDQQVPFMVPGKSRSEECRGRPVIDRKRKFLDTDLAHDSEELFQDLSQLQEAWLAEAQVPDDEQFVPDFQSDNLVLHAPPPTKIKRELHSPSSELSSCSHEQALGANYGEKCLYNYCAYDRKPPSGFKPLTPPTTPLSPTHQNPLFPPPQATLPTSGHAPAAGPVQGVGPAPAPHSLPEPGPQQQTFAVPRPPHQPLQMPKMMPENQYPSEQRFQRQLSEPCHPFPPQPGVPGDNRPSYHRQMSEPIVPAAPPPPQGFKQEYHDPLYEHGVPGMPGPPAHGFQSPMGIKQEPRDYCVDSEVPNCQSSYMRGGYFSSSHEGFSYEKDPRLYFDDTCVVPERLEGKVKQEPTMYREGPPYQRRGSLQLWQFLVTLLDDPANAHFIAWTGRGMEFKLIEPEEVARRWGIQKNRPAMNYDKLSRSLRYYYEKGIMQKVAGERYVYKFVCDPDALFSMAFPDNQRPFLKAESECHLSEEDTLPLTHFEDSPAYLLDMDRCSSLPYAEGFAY
# Chain of ELF4 (Q99607 whole entry): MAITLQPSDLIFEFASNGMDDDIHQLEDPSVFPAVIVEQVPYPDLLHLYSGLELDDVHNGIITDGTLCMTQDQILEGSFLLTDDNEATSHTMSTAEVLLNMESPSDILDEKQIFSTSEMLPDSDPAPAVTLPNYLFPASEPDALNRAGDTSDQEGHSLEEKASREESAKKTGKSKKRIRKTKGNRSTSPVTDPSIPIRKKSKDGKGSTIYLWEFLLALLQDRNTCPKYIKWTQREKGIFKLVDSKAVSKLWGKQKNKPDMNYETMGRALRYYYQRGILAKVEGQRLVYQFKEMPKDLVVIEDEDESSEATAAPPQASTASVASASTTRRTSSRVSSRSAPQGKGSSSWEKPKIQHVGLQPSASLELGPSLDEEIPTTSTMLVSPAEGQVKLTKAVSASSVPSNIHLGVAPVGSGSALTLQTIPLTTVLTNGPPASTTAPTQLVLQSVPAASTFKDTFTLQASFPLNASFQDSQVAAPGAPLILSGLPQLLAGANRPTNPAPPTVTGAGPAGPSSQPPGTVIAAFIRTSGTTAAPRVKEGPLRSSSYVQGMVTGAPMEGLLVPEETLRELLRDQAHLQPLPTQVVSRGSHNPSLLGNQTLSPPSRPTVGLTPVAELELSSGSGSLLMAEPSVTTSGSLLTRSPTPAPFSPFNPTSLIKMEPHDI
# Chain of CRX (O43186 whole entry): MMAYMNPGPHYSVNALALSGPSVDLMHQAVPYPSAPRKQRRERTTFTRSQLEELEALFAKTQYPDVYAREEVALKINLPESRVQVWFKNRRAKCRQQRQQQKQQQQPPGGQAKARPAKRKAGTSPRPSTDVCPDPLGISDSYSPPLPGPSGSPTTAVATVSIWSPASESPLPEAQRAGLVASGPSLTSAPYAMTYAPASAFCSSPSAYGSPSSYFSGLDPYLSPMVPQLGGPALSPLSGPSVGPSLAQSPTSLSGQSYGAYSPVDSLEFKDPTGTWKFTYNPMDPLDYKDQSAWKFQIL
# Chain of ETV6 (P41212 whole entry): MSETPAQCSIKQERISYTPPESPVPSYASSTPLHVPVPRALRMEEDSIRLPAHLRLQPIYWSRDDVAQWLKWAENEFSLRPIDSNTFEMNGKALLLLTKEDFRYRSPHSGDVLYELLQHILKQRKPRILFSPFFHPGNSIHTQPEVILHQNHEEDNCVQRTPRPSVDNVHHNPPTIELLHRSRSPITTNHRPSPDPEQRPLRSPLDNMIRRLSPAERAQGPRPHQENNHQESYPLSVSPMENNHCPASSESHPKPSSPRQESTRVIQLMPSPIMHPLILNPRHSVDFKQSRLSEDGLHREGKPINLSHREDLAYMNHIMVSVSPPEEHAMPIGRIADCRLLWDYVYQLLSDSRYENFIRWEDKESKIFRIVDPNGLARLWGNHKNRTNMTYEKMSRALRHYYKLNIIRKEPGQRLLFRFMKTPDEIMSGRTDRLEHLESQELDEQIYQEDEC
sequence,measurement,setting,value
CTACGC,binding signal,[1],"1.62 fold enrichment (6-mer frequency, TF over GST control)"
same,binding signal,[2],"1.6 fold enrichment (6-mer frequency, TF over GST control)"
same,binding signal,[3],"1.39 fold enrichment (6-mer frequency, TF over GST control)"
same,binding signal,[4],"1.36 fold enrichment (6-mer frequency, TF over GST control)"
same,binding signal,[5],"1.51 fold enrichment (6-mer frequency, TF over GST control)"
same,binding signal,[6],"1.6 fold enrichment (6-mer frequency, TF over GST control)"
same,binding signal,[7],"1.57 fold enrichment (6-mer frequency, TF over GST control)"
same,binding signal,[8],"1.57 fold enrichment (6-mer frequency, TF over GST control)"
same,binding signal,[9],"1.38 fold enrichment (6-mer frequency, TF over GST control)"
same,binding signal,[10],"1.55 fold enrichment (6-mer frequency, TF over GST control)"
same,binding signal,[11],"1.72 fold enrichment (6-mer frequency, TF over GST control)"
same,binding signal,[12],"1.5 fold enrichment (6-mer frequency, TF over GST control)"
same,binding signal,[13],"1.59 fold enrichment (6-mer frequency, TF over GST control)"
same,binding signal,[14],"1.56 fold enrichment (6-mer frequency, TF over GST control)"
same,binding signal,[15],"1.42 fold enrichment (6-mer frequency, TF over GST control)"
same,binding signal,[16],"1.49 fold enrichment (6-mer frequency, TF over GST control)"
same,binding signal,[17],"1.59 fold enrichment (6-mer frequency, TF over GST control)"
same,binding signal,[18],"1.64 fold enrichment (6-mer frequency, TF over GST control)"
